Data: PMC7862700, “An all-to-all approach to the identification of sequence-specific readers for epigenetic DNA modifications on cytosine”

Key:
Assay in all cases: DAPPL (digital affinity profiling via proximity ligation, sequencing); 10 mM Tris-HCl pH 7.5, 50 mM NaCl, 1 mM DTT, 4% glycerol, room temperature, 30 min; GST-TFs on glutathione beads, 16-mer random dsDNA library, 0.1% formaldehyde crosslink after washing; high values mean tight binding
FLI1 = target: T1, FLI1 (Homo sapiens, UniProt Q01543 1-452); conditions: protein: recombinant; tags: N-terminal GST; dsDNA, one strand shown
T1 sequence: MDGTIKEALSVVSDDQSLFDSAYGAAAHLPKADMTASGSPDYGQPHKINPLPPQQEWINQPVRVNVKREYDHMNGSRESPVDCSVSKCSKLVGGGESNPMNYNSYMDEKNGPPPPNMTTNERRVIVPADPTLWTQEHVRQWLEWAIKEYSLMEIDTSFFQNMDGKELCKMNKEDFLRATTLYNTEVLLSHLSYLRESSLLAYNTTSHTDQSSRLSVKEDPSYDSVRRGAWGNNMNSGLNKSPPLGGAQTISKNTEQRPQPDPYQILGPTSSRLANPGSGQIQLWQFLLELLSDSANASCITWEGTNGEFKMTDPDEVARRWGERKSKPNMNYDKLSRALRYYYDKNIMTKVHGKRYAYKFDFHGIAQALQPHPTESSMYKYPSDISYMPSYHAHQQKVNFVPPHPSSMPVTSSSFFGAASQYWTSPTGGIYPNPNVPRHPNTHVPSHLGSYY
Outline: (§1)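 A tag-only sample was pooled with DNA-barcoded human transcription factors that had been expressed in yeast as GST fusions and captured on glutathione beads. The pools were incubated for 30 min at room temperature with 200 nmole of a random double-stranded 16-mer DNA library in Tris/NaCl/DTT/glycerol buffer, then washed, crosslinked with 0.1% formaldehyde, proximity-ligated (BsaI/T4 ligase, 1 h, 37 °C), PCR-amplified and sequenced on an Illumina NextSeq500. Binding signal is each hexamer's read frequency for a factor divided by its frequency for the tag-only sample.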

ELK1 = target: T2, ELK1 (Homo sapiens, UniProt P19419 1-428); conditions: protein: recombinant; tags: N-terminal GST; dsDNA, one strand shown
T2 sequence: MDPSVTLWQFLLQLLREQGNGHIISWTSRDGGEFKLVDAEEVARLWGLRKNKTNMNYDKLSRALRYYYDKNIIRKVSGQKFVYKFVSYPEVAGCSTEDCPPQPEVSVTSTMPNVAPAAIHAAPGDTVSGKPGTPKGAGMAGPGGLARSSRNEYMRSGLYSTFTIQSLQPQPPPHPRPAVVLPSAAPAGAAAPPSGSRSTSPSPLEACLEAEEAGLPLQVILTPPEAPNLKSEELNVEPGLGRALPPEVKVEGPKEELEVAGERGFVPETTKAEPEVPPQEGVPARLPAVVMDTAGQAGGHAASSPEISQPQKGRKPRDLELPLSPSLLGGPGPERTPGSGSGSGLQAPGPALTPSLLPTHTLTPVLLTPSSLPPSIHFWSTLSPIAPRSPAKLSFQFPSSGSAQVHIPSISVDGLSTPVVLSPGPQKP
Outline: as §1

GABPA = target: T3, GABPA (Homo sapiens, UniProt Q06546 1-454); conditions: protein: recombinant; tags: N-terminal GST; dsDNA, one strand shown
T3 sequence: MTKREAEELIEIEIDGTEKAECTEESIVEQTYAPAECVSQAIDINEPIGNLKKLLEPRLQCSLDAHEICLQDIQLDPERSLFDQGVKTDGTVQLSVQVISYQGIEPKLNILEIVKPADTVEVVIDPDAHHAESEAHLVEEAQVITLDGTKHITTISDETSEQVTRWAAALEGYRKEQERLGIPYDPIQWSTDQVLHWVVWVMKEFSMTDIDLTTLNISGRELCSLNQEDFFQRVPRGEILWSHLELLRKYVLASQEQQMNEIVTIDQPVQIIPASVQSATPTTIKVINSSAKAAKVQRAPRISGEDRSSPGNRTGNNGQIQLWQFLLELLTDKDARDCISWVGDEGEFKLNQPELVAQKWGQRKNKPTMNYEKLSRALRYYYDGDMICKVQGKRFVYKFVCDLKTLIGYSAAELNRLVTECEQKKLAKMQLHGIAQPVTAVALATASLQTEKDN
Outline: as §1

ERG = target: T4, ERG (Homo sapiens, UniProt P11308 1-479); conditions: protein: recombinant; tags: N-terminal GST; dsDNA, one strand shown
T4 sequence: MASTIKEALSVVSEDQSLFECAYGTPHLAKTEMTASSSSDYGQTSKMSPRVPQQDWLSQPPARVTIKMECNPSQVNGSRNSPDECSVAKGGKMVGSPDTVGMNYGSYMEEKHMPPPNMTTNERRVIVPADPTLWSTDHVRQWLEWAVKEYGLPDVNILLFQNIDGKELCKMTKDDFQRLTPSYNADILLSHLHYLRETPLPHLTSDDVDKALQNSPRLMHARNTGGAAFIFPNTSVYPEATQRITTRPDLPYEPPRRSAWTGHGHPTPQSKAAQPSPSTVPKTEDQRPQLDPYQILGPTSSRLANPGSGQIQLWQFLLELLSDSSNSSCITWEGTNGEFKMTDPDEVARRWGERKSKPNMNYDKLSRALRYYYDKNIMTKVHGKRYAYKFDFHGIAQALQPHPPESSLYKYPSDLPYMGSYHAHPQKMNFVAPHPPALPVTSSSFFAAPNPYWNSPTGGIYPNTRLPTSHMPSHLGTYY
Outline: as §1

ELF1 = ELF1 (Homo sapiens, UniProt P32519 1-619); conditions: protein: recombinant; tags: N-terminal GST; dsDNA, one strand shown
Sequence of ELF1 (P32519 whole entry): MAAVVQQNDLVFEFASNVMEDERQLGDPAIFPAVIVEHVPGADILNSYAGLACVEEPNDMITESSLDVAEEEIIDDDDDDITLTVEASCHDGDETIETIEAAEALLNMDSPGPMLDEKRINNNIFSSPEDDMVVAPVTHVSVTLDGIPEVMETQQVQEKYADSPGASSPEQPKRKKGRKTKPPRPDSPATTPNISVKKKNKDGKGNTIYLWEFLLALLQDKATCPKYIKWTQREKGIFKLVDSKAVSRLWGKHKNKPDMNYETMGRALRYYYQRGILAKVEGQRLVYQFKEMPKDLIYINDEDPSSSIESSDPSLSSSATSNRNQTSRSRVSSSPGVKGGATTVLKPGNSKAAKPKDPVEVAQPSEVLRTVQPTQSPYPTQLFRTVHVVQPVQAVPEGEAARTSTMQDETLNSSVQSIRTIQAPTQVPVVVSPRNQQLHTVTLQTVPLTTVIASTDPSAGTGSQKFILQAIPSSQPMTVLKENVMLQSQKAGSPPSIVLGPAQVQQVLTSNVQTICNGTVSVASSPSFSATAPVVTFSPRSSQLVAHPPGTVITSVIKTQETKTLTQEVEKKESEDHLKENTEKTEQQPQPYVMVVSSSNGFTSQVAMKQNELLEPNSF
Outline: as §1

EHF = target: T5, EHF (Homo sapiens, UniProt Q9NZC4 1-300); conditions: protein: recombinant; tags: N-terminal GST; dsDNA, one strand shown
T5 sequence: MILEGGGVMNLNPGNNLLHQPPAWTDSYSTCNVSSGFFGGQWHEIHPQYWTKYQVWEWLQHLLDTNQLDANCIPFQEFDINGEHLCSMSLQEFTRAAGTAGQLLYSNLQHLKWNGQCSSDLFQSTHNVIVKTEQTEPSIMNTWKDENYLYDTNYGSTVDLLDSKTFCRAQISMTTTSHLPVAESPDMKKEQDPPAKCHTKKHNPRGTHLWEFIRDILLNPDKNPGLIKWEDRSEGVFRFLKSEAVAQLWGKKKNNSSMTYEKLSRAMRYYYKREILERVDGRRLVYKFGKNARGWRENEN
Outline: as §1

SPI1 = SPI1 (Homo sapiens, UniProt P17947 1-270); conditions: protein: recombinant; tags: N-terminal GST; dsDNA, one strand shown
Outline: as §1

SPIB = SPIB (Homo sapiens, UniProt Q01892 1-262); conditions: protein: recombinant; tags: N-terminal GST; dsDNA, one strand shown
Sequence of SPIB (Q01892 whole entry): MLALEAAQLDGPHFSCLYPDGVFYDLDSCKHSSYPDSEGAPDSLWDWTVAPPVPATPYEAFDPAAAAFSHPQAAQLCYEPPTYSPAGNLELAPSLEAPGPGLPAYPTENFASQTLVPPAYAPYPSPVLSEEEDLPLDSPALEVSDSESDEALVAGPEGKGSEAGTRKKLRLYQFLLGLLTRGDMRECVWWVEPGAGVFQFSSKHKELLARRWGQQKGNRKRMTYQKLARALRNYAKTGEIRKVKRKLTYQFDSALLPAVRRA
Outline: as §1

ELK3 = target: T6, ELK3 (Homo sapiens, UniProt P41970 1-407); conditions: protein: recombinant; tags: N-terminal GST; dsDNA, one strand shown
T6 sequence: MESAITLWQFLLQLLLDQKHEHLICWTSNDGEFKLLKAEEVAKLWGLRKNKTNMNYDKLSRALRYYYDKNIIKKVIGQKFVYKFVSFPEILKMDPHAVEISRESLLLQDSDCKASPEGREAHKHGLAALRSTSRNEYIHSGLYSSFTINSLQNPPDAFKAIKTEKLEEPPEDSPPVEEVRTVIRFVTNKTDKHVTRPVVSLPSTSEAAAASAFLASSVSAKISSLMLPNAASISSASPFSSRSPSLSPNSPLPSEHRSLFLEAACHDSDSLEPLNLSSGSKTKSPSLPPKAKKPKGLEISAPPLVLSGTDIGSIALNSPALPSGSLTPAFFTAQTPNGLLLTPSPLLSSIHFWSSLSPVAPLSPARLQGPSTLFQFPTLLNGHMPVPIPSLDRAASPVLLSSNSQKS
Outline: as §1

FEV = target: T7, FEV (Homo sapiens, UniProt Q99581 1-238); conditions: protein: recombinant; tags: N-terminal GST; dsDNA, one strand shown
T7 sequence: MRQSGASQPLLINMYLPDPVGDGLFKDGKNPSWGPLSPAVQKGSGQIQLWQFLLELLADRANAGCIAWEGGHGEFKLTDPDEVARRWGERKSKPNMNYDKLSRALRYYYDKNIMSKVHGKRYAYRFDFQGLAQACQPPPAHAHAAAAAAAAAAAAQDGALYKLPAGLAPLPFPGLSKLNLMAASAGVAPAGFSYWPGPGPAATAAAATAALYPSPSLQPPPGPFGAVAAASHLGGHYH
Outline: as §1

ETV5 = ETV5 (Homo sapiens, UniProt P41161 1-510); conditions: protein: recombinant; tags: N-terminal GST; dsDNA, one strand shown
Sequence of ETV5 (P41161 whole entry): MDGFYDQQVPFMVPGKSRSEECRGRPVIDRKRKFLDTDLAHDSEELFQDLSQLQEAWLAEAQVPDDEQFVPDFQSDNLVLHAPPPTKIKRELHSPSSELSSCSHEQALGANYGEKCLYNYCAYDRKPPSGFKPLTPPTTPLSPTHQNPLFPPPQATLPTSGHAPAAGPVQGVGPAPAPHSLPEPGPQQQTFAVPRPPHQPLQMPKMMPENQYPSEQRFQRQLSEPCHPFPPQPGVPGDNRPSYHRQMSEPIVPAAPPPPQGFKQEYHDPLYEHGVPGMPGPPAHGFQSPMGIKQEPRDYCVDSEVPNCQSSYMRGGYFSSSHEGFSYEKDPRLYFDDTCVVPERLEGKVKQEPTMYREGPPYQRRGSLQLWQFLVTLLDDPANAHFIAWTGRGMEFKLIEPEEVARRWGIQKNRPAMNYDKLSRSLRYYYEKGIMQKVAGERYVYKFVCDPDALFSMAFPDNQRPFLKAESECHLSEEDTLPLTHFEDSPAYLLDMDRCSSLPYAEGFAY
Outline: as §1

HSF1 = HSF1 (Homo sapiens, UniProt Q00613 1-529); conditions: protein: recombinant; tags: N-terminal GST; chain copies: 3; dsDNA, one strand shown
Sequence of HSF1 (Q00613 whole entry): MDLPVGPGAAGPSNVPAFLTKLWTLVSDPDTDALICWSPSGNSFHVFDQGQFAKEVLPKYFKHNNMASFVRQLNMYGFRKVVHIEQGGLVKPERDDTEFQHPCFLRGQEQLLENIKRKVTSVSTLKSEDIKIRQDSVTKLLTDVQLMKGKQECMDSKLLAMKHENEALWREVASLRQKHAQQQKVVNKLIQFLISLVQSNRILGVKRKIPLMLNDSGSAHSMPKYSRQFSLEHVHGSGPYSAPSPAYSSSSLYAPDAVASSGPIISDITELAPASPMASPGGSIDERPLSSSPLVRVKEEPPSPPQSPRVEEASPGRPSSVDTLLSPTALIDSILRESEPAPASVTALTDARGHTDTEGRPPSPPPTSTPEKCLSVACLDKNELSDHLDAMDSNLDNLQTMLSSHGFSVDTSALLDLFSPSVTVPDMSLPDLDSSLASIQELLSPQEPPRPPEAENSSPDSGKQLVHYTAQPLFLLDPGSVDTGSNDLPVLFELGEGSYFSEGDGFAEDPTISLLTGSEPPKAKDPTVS
Outline: as §1

SPIC = target: T8, SPIC (Homo sapiens, UniProt Q8N5J4 1-248); conditions: protein: recombinant; tags: N-terminal GST; dsDNA, one strand shown
T8 sequence: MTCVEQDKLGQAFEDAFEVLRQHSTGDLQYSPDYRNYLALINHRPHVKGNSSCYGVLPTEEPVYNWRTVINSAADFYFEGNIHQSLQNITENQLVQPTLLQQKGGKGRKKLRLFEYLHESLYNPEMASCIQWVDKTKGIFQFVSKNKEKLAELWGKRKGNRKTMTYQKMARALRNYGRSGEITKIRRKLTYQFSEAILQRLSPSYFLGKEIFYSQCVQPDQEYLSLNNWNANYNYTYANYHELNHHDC
Outline: as §1

ELF4 = ELF4 (Homo sapiens, UniProt Q99607 1-663); conditions: protein: recombinant; tags: N-terminal GST; dsDNA, one strand shown
Sequence of ELF4 (Q99607 whole entry): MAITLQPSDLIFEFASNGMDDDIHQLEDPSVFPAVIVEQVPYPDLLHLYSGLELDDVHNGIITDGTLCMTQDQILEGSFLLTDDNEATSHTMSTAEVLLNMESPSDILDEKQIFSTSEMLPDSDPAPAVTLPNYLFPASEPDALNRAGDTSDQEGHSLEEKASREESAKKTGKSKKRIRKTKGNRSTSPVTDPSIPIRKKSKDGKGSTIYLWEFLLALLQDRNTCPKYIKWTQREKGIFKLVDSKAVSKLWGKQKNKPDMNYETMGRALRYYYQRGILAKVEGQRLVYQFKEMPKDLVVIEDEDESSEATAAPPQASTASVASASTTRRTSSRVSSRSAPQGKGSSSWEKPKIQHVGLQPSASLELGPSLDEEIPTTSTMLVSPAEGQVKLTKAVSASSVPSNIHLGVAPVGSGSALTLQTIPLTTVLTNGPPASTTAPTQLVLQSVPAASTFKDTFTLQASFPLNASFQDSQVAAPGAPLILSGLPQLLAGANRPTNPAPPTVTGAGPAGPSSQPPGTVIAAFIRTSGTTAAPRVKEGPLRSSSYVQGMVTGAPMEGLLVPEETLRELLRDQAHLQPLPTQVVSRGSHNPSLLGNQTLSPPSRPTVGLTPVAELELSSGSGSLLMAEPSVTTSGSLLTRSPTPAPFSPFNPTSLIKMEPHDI
Outline: as §1

ELK4 = target: T9, ELK4 (Homo sapiens, UniProt P28324-2 1-405); conditions: protein: recombinant; tags: N-terminal GST; dsDNA, one strand shown
T9 sequence: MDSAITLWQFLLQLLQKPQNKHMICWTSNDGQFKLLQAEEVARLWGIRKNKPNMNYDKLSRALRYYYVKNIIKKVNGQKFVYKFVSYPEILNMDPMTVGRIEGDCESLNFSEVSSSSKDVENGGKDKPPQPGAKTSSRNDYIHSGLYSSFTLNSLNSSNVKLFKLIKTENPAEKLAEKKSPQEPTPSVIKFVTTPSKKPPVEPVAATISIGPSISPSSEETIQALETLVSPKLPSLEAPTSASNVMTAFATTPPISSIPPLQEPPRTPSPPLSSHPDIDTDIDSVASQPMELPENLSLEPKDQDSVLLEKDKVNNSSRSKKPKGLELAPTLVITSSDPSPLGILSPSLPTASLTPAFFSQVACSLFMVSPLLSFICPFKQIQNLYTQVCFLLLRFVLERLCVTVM
Outline: as §1

ETV2 = target: T10, ETV2 (Homo sapiens, UniProt O00321 1-342); conditions: protein: recombinant; tags: N-terminal GST; dsDNA, one strand shown
T10 sequence: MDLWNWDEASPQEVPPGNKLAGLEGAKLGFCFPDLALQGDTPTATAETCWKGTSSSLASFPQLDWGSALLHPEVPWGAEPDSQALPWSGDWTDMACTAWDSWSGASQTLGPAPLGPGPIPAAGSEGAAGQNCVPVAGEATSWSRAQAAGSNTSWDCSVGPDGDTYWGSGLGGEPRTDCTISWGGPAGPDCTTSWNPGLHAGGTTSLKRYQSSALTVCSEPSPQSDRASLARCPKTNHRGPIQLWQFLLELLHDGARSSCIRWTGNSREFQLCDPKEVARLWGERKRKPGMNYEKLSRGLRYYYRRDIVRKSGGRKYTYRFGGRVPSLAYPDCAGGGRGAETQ
Outline: as §1

ELF3 = target: T11, ELF3 (Homo sapiens, UniProt P78545 1-371); conditions: protein: recombinant; tags: N-terminal GST; dsDNA, one strand shown
T11 sequence: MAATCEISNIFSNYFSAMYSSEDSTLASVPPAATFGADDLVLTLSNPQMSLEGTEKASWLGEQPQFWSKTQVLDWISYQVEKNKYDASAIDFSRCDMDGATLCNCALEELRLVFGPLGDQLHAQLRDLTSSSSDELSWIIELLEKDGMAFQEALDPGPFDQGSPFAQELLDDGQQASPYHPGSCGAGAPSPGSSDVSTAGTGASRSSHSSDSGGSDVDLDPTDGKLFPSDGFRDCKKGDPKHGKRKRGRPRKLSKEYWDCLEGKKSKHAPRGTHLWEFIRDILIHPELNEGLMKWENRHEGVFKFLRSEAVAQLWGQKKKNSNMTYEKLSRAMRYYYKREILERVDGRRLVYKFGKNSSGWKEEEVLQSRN
Outline: as §1

CRX = CRX (Homo sapiens, UniProt O43186 1-299); conditions: protein: recombinant; tags: N-terminal GST; dsDNA, one strand shown
Sequence of CRX (O43186 whole entry): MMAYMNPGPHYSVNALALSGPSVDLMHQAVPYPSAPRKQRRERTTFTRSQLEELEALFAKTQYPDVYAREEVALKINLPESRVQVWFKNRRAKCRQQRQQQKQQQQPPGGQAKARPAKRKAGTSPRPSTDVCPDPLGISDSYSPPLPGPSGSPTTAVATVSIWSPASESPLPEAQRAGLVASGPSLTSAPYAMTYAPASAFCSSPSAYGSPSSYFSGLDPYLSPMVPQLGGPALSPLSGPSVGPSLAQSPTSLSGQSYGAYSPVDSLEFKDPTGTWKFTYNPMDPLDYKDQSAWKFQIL
Outline: as §1

ETV1 = ETV1 (Homo sapiens, UniProt P50549 1-477); conditions: protein: recombinant; tags: N-terminal GST; dsDNA, one strand shown
Sequence of ETV1 (P50549 whole entry): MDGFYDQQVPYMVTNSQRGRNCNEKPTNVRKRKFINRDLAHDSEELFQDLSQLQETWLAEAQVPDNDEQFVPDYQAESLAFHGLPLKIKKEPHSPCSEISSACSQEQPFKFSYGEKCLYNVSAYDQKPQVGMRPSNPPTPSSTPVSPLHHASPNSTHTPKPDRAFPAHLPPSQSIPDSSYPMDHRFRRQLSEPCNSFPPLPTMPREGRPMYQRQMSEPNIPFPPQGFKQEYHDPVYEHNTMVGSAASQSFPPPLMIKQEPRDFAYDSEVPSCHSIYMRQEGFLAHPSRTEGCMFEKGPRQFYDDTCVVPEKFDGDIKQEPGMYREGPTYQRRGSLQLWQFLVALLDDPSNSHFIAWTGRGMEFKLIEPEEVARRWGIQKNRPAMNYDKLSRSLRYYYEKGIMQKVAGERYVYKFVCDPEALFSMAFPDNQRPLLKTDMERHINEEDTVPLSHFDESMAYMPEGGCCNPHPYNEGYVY
Outline: as §1

In the case of AATCTA, the binding signal (FLI1) is reported as 1.07 fold enrichment (6-mer frequency, TF over GST control), the binding signal (ELK1) is reported as 1.06 fold enrichment (6-mer frequency, TF over GST control) and the binding signal (GABPA) is reported as 1.05 fold enrichment (6-mer frequency, TF over GST control). For the same sequence, the binding signal (ERG) was 1.17 fold enrichment (6-mer frequency, TF over GST control), the binding signal (ELF1) was 1.17 fold enrichment (6-mer frequency, TF over GST control) and the binding signal (EHF) was 1.17 fold enrichment (6-mer frequency, TF over GST control). For the same sequence, the binding signal (SPI1) was 1.12 fold enrichment (6-mer frequency, TF over GST control), the binding signal (SPIB) was 1.17 fold enrichment (6-mer frequency, TF over GST control) and the binding signal (ELK3) was 1.12 fold enrichment (6-mer frequency, TF over GST control). For the same sequence, the binding signal (FEV) was 1.15 fold enrichment (6-mer frequency, TF over GST control), the binding signal (ETV5) was 1.12 fold enrichment (6-mer frequency, TF over GST control) and the binding signal (HSF1) was 1.87 fold enrichment (6-mer frequency, TF over GST control). The binding signal (SPIC) was 1.1 fold enrichment (6-mer frequency, TF over GST control), the binding signal (ELF4) was 1.14 fold enrichment (6-mer frequency, TF over GST control) and the binding signal (ELK4) was 1.07 fold enrichment (6-mer frequency, TF over GST control). The binding signal (ETV2) was 1.09 fold enrichment (6-mer frequency, TF over GST control), the binding signal (ELF3) was 1.04 fold enrichment (6-mer frequency, TF over GST control) and the binding signal (CRX) was 1.92 fold enrichment (6-mer frequency, TF over GST control). For the same sequence, the binding signal (ETV1) was 1.21 fold enrichment (6-mer frequency, TF over GST control).
